Measurements from PubChem BioAssay AID1650 (Southern Research Specialized Biocontainment Screening …, 2009).
Results with a measured potency or affinity are listed apart. Activity calls are given as the source filed them. How the calls were made is not given here.

test: mammalian cell viability reduction – secondary assay, cytotoxicity control for West Nile virus antiviral project, dose response (AID 1650); details: Mammalian host cell viability, cytotoxicity counter-screen; series mostly up to 10 µM

Row | SMILES | outcome
1 | Cc1ccc2[nH]c(=O)c(CN(CCCN(C)C)C(=O)Nc3ccc(Cl)cc3)cc2c1 | inactive
2 | Cc1ccc(-n2c(SCC(=O)Nc3ccc(N4CCOCC4)cc3)nc3ccccc3c2=O)cc1 | inactive
3 | CC(C)(C)c1ccc(-c2nnc(SCC(=O)Nc3sc4c(c3C#N)CCCC4)o2)cc1 | inactive
4 | CN(CCCNC(=O)c1cc2c(Cl)nc3ccccc3c2s1)Cc1ccccc1 | inactive
5 | CCN(CCCNC(=O)c1cc2c(-c3cccc(OC)c3)nn(C)c2s1)Cc1ccccc1 | inactive
6 | O=C(CCN1C(=O)/C(=C/c2ccc(F)cc2)SC1=S)NCCc1ccc(O)cc1 | inactive
7 | CC(C)(C)c1ccc(C(=O)O/N=C(\N)c2ccccc2)cc1 | inactive
8 | O=C(CCN1C(=O)/C(=C/c2ccccc2F)SC1=S)NCCc1ccc(O)cc1 | inactive
9 | COc1ccc(/C=C2/SC(=S)N(CCC(=O)N3CCN(C)CC3)C2=O)cc1 | inactive
10 | CCOc1ccc(NC(=NCc2ccc3c(c2)OCO3)SC2CC(=O)N(c3ccc(OCC)cc3)C2=O)cc1 (stereo not given) | inactive
11 | CN1CCN(Cc2nc3ccccc3c(=O)n2Cc2nc(-c3ccccc3F)cs2)CC1 | inactive
12 | Cc1ccc2[nH]c(=O)c(CN(CCCN3CCOCC3)C(=O)Nc3ccc(Cl)cc3)cc2c1 | inactive
13 | CCOc1ccc(NC(=O)Cn2c(=O)n(CCCC(=O)NC3CCN(Cc4ccccc4)CC3)c(=O)c3ccccc32)cc1 | inactive
14 | CC1CCCN(CCCNC(=O)c2cc3c(s2)-c2ccccc2OC3)C1 (stereo not given) | inactive
15 | CCN(CC)CCNC(=O)c1sc2ncn(CC(=O)Nc3ccc(C)c(Cl)c3)c(=O)c2c1C | inactive
16 | C=CCn1cc(C(=O)NCCOC)c(=O)c2cc(S(=O)(=O)N(CC)CC)ccc21 | inactive
17 | CCc1ccc(NC(=O)CSc2nc3ccccc3c(=O)n2CCCC(=O)NCCCN2CCOCC2)cc1 | inactive
18 | Cc1cccc(-c2ccc(NC(=O)C3CCN(CC4CC4)CC3)cc2)c1 | inactive
19 | COc1ccc(OCc2cccc(C(=O)Nc3ccc(CN4CCCCC4)cc3)c2)cc1 | inactive
20 | O=C(NCCCN1CCOCC1)c1cc2c([nH]c3ccccc32)c(-c2cccc(Br)c2)n1 | inactive

Row | SMILES | outcome
21 | O=[N+]([O-])c1ccc(Cl)c(/C=N/n2c(C3CCCCC3)n[nH]c2=S)c1 | inactive
22 | Cn1c(N)c(C(=O)CSc2nc3ccccc3c(=O)n2CCCN2CCOCC2)c(=O)n(C)c1=O | inactive
23 | CCn1cc(C(=O)NCc2ccc3c(c2)OCO3)c(=O)c2cc(F)c(N3CCN(C(=O)c4ccco4)CC3)cc21 | inactive
24 | CN1C2CCC1/C(=C\c1ccccc1)C(=O)/C2=C\c1ccccc1 | inactive
25 | COc1ccccc1NS(=O)(=O)c1cccc(NC(=O)Nc2ccc(Cl)cc2)c1 | inactive
26 | COc1cc(C2c3c(oc4cc(C)c(C)cc4c3=O)C(=O)N2c2cc(C)ccn2)ccc1O (stereo not given) | inactive
27 | CCN1CCN(CCNC(=O)c2ccc(/C=C3\Sc4ccccc4N(Cc4ccccc4F)C3=O)cc2)CC1 | inactive
28 | Cc1ccc(Cl)cc1N1CCN(CC(=O)Nc2ccc(CN3CCCCC3)cc2)CC1 | inactive
29 | CC(=O)Nc1ccccc1N(CC(O)Cn1c2ccccc2c2ccccc21)S(=O)(=O)c1ccc(C)cc1 (stereo not given) | inactive
30 | COCCN1CCCC(CNCc2cn(C)nc2-c2ccc(Oc3ccccc3)cc2)C1 (stereo not given) | inactive
31 | CCN1CCN(c2cc(C)c3cc(NC(=S)N4CC(C)CC(C)C4)ccc3n2)CC1 (stereo not given) | inactive
32 | Cn1cnc([N+](=O)[O-])c1Oc1cccc2ccccc12 | inactive
33 | COc1ccc(Nc2nc3ccccc3nc2C)cc1 | inactive
34 | CCOc1ccc(-c2cc(C(=O)NCCCN3CCN(CC)CC3)c3ccccc3n2)cc1 | inactive
35 | COc1cc(CNC(C)(C)CO)cc(Br)c1OCc1ccc(Cl)cc1Cl | inactive
36 | Cn1cc(CN2CCCC(C(=O)Nc3cccc(-c4cc5ccccc5[nH]4)c3)C2)cn1 (stereo not given) | inactive
37 | Cc1ccc(-c2nc3ccccc3n3nnnc23)cc1 | inactive
38 | COc1ccc(NC(=O)CSc2nc3ccccc3c(=O)n2CCCN2CCC(C)CC2)c(OC)c1 | inactive
39 | O=[N+]([O-])c1nn(-c2ccccc2)n(O)c1=NC1CCN(Cc2ccccc2)CC1 | inactive
40 | COc1cc(C(=O)/C=C/c2cccnc2)ccc1O | inactive
